High-throughput results as filed in PubChem BioAssay.
The list is not random: actives were taken first. Their share in the collection is about 2.9%.
Rtt109 Vps75: C. albicans Rtt109 histone acetyltransferase inhibition | inhibition, % at 34.9 µM | 330,000 compounds, 0.16% hits | Q5AAJ8 | purified Rtt109/Vps75, ThioGlo CoA-SH fluorescence, 4 h;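 active = inhibition of at least 50% in every replicate; inconclusive = best replicate reaches 50% inhibition but some replicates fall short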
Target sequence (Q5AAJ8 whole entry, looked up): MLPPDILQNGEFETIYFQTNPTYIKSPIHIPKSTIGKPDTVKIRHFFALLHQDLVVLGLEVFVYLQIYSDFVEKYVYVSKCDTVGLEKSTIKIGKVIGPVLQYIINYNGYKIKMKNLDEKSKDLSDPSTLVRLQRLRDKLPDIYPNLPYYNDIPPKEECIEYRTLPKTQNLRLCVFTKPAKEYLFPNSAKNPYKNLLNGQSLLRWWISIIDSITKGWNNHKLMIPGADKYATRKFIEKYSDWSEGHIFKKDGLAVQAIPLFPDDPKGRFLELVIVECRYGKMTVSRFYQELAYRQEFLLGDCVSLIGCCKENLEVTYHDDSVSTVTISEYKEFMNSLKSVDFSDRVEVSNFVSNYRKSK
H9c2 protect: protects H9c2 cardiomyocytes from peroxide injury; H2O2 injury protection, ATPLite, 2 h; protection from H2O2 cell death, % at 20 µM; 360,000 compounds, 0.63% hits;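 active = compounds giving at least 50% protection of heart cells from peroxide-induced death in the single-dose screen, raw or plate-pattern-corrected value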;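 note: 0% = DMSO wells with peroxide and 100% = DMSO wells without peroxide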
ABHD5 PLIN5 PPI: ABHD5-PLIN5 protein interaction inhibition | Q00G26+Q8WTS1 | Split G. princeps luciferase complementation, luminescence, 4 h | inhibition, % at 4 µM | 360,000 compounds, 0.78% hits;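 active = inhibition above the mean inhibition across every tested compound plus 3 SD, cut at about 22% in these data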;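 note: 0% = DMSO only wells and the 100% control is not disclosed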
DAGLB inh: blocks human DAGLB lipase activity; HEK293T DAGLB membrane lysate, EnzChek fluorogenic substrate; inhibition, % at 5.17 µM; 340,000 compounds, 0.059% hits; AID 504411; in the data active = inhibition above about 34%;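 note: 0% = enzyme with vehicle and 100% = wells lacking enzyme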
HGIII-sPLA2 inh: Inhibits HGIII-sPLA2 liposome hydrolysis, primary screen | 370,000 compounds, 0.56% hits | AID 743126 | Q9NZ20 | inhibition, % at 12.2 µM | QFRET BODIPY PC-A2 liposome hydrolysis, fluorescence;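 active = inhibition above mean plus 3 SD of compounds lying within the high and low control bounds, cut at about 19% in these data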;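 note: 0% = median of test compound wells and 100% = no enzyme DMSO wells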
Myeloid diff 2: compounds promoting myeloid differentiation. ER-HoxA9 myeloid progenitors, lysozyme-GFP differentiation, flow cytometry. calls only at 10 µM. 360,000 compounds, 1% hits;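 active = normalized GFP-positive differentiation at or above the plate's own cutoff, the solvent-only control mean plus 3 SD; inconclusive = no clear call, values can overlap the other calls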;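 note: cells exposed to compound for four days before flow analysis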
* = called active by the depositor; i = inactive; ? = inconclusive; · = no result shown; + = active, no number.

SMILES	Rtt109 Vps75	H9c2 protect	ABHD5 PLIN5 PPI	DAGLB inh	HGIII-sPLA2 inh	Myeloid diff 2
c1ccc(Cn2nnc3c(N4CCCCCC4)ncnc32)cc1	3	-1	10	-6	2	i
CN(C)c1ccc(C(C(=O)NCc2ccccc2)N(Cc2cccnc2)C(=O)c2snc(C(N)=O)c2N)cc1 (centres undefined)	16	61*	-1	3	1	i
CCO[C@@H]1OC(C(=O)N2CCOCC2)=C[C@H](c2ccc(Br)cc2)[C@H]1CCCO	-7	5	1	-4	-3	i
Cc1oc2cc(O)cc(C)c2c(=O)c1-c1cnn(-c2ccccc2)c1	3	11	4	-8	-24	i
CC1CCCC(NS(=O)(=O)c2cccc3nsnc23)C1C (centres undefined)	55*	-5	5	-4	-1	i
CCOc1ccccc1C(=O)NC1CCN(Cc2nnnn2C2CCCC2)CC1	-2	1	3	-1	-5	i
NC(=O)c1cc2ccccc2o/c1=N/NC(=O)c1cccs1	19	27	-1	0	3	i
O=c1[nH]c(N2CCN(c3ccccc3)CC2)nc2c1CCC2	0	51*	1	0	-7	i
CC(C)=CCC/C(C)=C/CNC(=O)C[C@H]1C[C@H](C(=O)N2CCCCC2)[C@@]2(CCc3ccccc3)c3[nH]c4cc(CCC(=O)N(C)C)ccc4c3CCN2C1=O	-2	-6	6	0	5	+
Cn1c(-c2ccc(F)cc2)cc2onc(-c3c(F)cccc3Cl)c2c1=O	·	·	·	-2	6	·
C=CCN(C)C(C#CCCCC)c1ccccc1 (centres undefined)	·	·	·	·	11	·
CCN(Cc1nc2cc(Cl)ccc2c(=O)[nH]1)C(=O)C1CC(=O)N(c2cccc3ccccc23)C1 (centres undefined)	-14	11	-2	4	-19	i
Cc1ccccc1OCC(=O)Nc1ccc2oc(=O)ccc2c1	1	4	-4	-2	-1	i
CC(NC(=O)c1ccco1)C12CC3CC(CC(C3)C1)C2 (centres undefined)	3	-8	-4	-1	-1	i
Cn1c(=O)c(C(=O)NNC(=O)c2ccccc2F)c(O)c2ccccc21	6	7	1	12	-3	+
COc1ccc(C(=O)N/N=C/c2cc(Br)ccc2O)cc1OC	-4	60*	-8	1	-2	·
Nc1c(C(=O)Nc2ccccc2)c2nc3ccccc3nc2n1-c1ccc(O)cc1	19	7	23*	1	-26	i
Cc1ccc(NCc2ccc(O)c3ncccc23)cc1	-4	82*	2	4	-6	i
Cc1ccc(CNC(=O)Cn2c([N+](=O)[O-])cnc2C)cc1	-10	3	-4	2	7	i
CCOc1ccc(C(C)=O)cc1CSC(=N)N	2	-7	-5	0	18	i
CC(C(=O)Nc1ccc(C#N)cc1)N(C)CC(=O)N(C)c1c(N)n(Cc2ccccc2)c(=O)[nH]c1=O (centres undefined)	0	1	4	1	2	i
CCN(C(=O)COC(=O)Cc1ccc(F)cc1)c1c(N)n(Cc2ccccc2)c(=O)[nH]c1=O	0	4	1	-1	6	i
CCCc1cc(C(=O)Nc2cc(OC)ccc2OC)cs1	27	-6	2	-2	-1	i
CN(C)Cc1c(O)ccc2c(=O)c(-c3ccccc3)c(C(F)(F)F)oc12	2	0	5	-1	-11	i
N=C1/C(=C\c2ccc(Br)o2)C(=O)N=C2SC(CC(=O)N3CCCCC3)=NN12	1	3	3	5	-9	i
SMILES	Rtt109 Vps75	H9c2 protect	ABHD5 PLIN5 PPI	DAGLB inh	HGIII-sPLA2 inh	Myeloid diff 2
COc1ccc(NC(=O)Nc2cc(C)ccn2)cc1	-4	-15	-1	1	-4	i
COc1ccc(-c2cc(=O)oc3c(C)c(OC(C)C(C)=O)ccc23)cc1 (centres undefined)	-23	23	-13	-12	5	+
Cc1cc(C(C)(C)C)cc(C)c1C[n+]1ccc2ccccc2c1	1	-16	6	0	0	+
N#C/C(=C(/O)COC(=O)CSc1ccc(Cl)cc1)c1nc2ccccc2[nH]1	2	-17	-3	2	-23	+
CC1=NN(c2ccccc2)C(=O)/C1=C\C=C\c1ccccc1	·	8	22*	·	7	i
CC(CN1CCNCC1)(NS(=O)(=O)c1ccccc1)c1ccccc1 (centres undefined)	3	-10	8	-2	-25	i
COc1ccc(Cc2c(-c3ccco3)nc3ccc(Cl)cn23)c(C)c1	·	4	27*	·	0	i
COc1ccc(-n2ncc3c2CC(C)(C)CC3NC(=O)CCN2CCCCC2=O)cc1 (centres undefined)	17	-2	15	4	6	+
CNc1nc(-c2ccccn2)nnc1-c1ccccc1	-1	52*	-5	0	2	i
CC(C)(C)OC(=O)N1CCC(NC(=O)c2[nH]cnc2C(=O)Nc2ccccc2)CC1	8	14	1	-3	5	+
COc1ccccc1NC(=O)N1CCN(c2ncccn2)CC1	3	5	3	0	7	i
Cc1ccc2cc(CN(Cc3ccc4c(c3)OCO4)Cc3nnnn3Cc3ccco3)c(=O)[nH]c2c1C	-2	16	0	9	-3	i
CC(C)Cn1c2nc3ccccc3nc2c2c(=O)n(CCN3CCOCC3)cnc21	-2	2	5	-2	2	+
N#C/C(=C/c1cn(CC(=O)O)c2ccccc12)C(=O)Nc1ccccc1	3	0	6	-3	-1	i
O=C(CNS(=O)(=O)c1ccc(Cl)cc1)N/N=C/c1ccco1	-6	6	7	0	0	i
O=S(=O)(Nc1nc2ccccc2nc1NCc1ccco1)c1cccs1	-1	1	7	5	-33	+
COc1ccc(OC)c(/C=N/Nc2nncn2/N=C/c2cc(OC)ccc2OC)c1	3	81*	-33	0	1	i
CCOC(=O)c1cccc(NC(=O)CSc2nc3ccccc3c(=O)n2CCOC)c1	1	69*	4	-6	-1	i
CC(OC(=O)Cn1[nH]c(=O)c2ccccc2c1=O)C(=O)NC1(C#N)CCCCC1 (centres undefined)	-8	70*	-5	2	6	i
N#CCC(=O)N/N=C/c1ccc(N2N=C(c3ccccc3)CC2c2ccccc2)cc1 (centres undefined)	-12	-2	0	3	-20	+
O=C(Nc1nc(-c2nc3ccccc3s2)cs1)c1ccc(S(=O)(=O)N2CCOCC2)cc1	62*	18	0	-4	-2	i
CCN(CC)c1nc2cc(OC)ccc2cc1C#N	1	-3	-14	-9	-1	+
O=c1cc(-c2ccc([N+](=O)[O-])cc2)c2ccc(O)cc2o1	-2	60*	1	1	2	i
O=C(Nc1ccc(Cl)cc1)c1nc[nH]c1C(=O)NCCCCNC(=O)c1[nH]cnc1C(=O)Nc1ccc(Cl)cc1	-8	20	-4	-1	8	i
CCCCc1c(C(=O)O)cc(OC)cc1C(=O)O	4	-10	2	3	2	i
